Experimental data reported in the supplement of paper PMC10981050.
Values joined by “and” are separate entries in the source; they are usually repeats but may differ in a detail not shown here. Equal values may be shown once. Where a name gives a salt, the structure may show the parent alone.

Experiments:
Assay in all cases: cell viability relative to vehicle control; higher = less cytotoxic
Details in all cases: 10 µM
K562 = tested on: K562
Outline: (§1)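 After removal of identity-inconsistent compounds, the Selleck bioactive, kinase and epigenetic probe libraries were screened on CRISPR-edited mutant clones and isogenic wild-type clones of four leukaemia lines. Plates were 384-well, each well holding 2000 cells in 50 µL medium and receiving a single 10 µM acoustically dispensed dose. CellTiter-Glo luminescence was read 48 h later, after the supernatant was taken off. Genedata Screener was used to express viability as percent of the on-plate vehicle control.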

MARIMO = tested on: MARIMO
Outline: as §1

MOLM14 = tested on: MOLM14
Outline: as §1

OCI-AML2 = tested on: OCI-AML2
Outline: as §1

SMILES | cell viability (K562; SRSF2 genotype: SRSF2 P95H/wt) | cell viability (K562; SRSF2 genotype: SRSF2 wt/wt) [%] | cell viability (MARIMO; SRSF2 genotype: SRSF2 P95H/wt) [%] | cell viability (MARIMO; SRSF2 genotype: SRSF2 wt/wt) [%] | cell viability (MOLM14; SRSF2 genotype: SRSF2 P95H/wt) [%] | cell viability (MOLM14; SRSF2 genotype: SRSF2 wt/wt) [%] | cell viability (OCI-AML2; SRSF2 genotype: P95H/wt) [%] | cell viability (OCI-AML2; SRSF2 genotype: wt/wt) [%]
CN1CCN(c2ccc(Nc3cc(-c4cccc(-n5ccc6cc(C7CC7)cc(F)c6c5=O)c4CO)cn(C)c3=O)nc2)CC1 | 15.9% and 12.5% | 29.8 | 18.2 | 0.49 | 0.81 | 1.57 | 2.87 | 4.49
COc1ccc(-c2cc(=O)c3c(O)cc(O)cc3o2)cc1 [Acacetin] | 106% | 99.1 | 102 | 115 | 107 | 107 | 88.7 | 102
COc1cc(C(C)=O)ccc1O [Apocynin (Acetovanillone)] | 103% and 104% | 105 | 91.6 | 110 | 104 | 103 | 93 | 93.7
Cc1ccccc1C(C(=O)NC1CCCCC1)N(C(=O)Cn1ccnc1C)c1cccc(F)c1 (stereo unspecified) | 103% and 101% | 97.1 | 99.2 | 98.6 | 100 | 99.8 | 101 | 105
COC(=O)C1=C(C)NC(C)=C(C(=O)OC)C1c1ccccc1[N+](=O)[O-] [Nifedipine (Adalat)] | 76.5% and 90.2% | 80.8 | 57.5 | 51.7 | 49.3 | 49.5 | 29.4 | 48.4
Cc1c(C)c2c(c(C)c1OC(=O)CCC(=O)OCCOCCOCCO)CCC(C)(CCCC(C)CCCC(C)CCCC(C)C)O2 (stereo unspecified) [Tocofersolan] | 78.2% and 80.7% | 92.4 | 80.3 | 63.5 | 87.2 | 97.2 | 59.5 | 77.4
CC(C)n1nc(-c2ccc(NC(=O)Nc3cc(C(F)(F)F)ccc3F)cc2)c2c(N)ncnc21 | 26.5% and 30.8% | 19 | 8.66 | 4.51 | 1.98 | 0.7 | 2.08 | 8.47
C=CC(=O)N[C@H]1CCOC[C@H]1Nc1ncc2cc(-c3c(Cl)c(OC)cc(OC)c3Cl)ccc2n1 | 78.2% and 81.3% | 80.2 | 85.8 | 90.5 | 78.8 | 79.8 | 66.8 | 72.7
CCCc1nn(C)c2c(=O)[nH]c(-c3cc(S(=O)(=O)N4CCN(C)CC4)ccc3OCC)nc12 [Sildenafil Mesylate] | 103% and 96.9% | 103 | 99 | 108 | 107 | 103 | 110 | 105
O=C(NCCO)c1cccc(-c2cc(Nc3ccc(OC(F)(F)F)cc3)ncn2)c1 | 12.1% and 23% | 20.1 | 69.5 | 76.6 | 93.2 | 91.3 | 65 | 72.3
COc1ccc2cc3[n+](cc2c1OC)CCc1cc2c(cc1-3)OCO2 [Berberine Sulfate] | 62.4% and 69.2% | 72.4 | 66.7 | 59.5 | 71 | 75.3 | 49.8 | 46.2
Cc1cc(N2CCOCC2)ccc1Nc1nc(NC2CCCCC2)c2[nH]cnc2n1 | 86.8% and 92.1% | 94.6 | 53 | 53.9 | 49.6 | 39 | 37.8 | 39.8
O=C(Nc1ccc(OC(F)(F)Cl)cc1)c1cnc(N2CC[C@@H](O)C2)c(-c2cc[nH]n2)c1 [Asciminib (ABL001)] | 12.7% and 19% | 17.1 | 68.4 | 64.5 | 92 | 87.7 | 41.2 | 55
CN(C[C@@H]1COCCO1)S(=O)(=O)Nc1ccc2ccc3ncc(-c4cnn(C)c4)cc3c(=O)c2c1 | 77.6% and 96.8% | 82.6 | 74.1 | 72.6 | 20.4 | 16.7 | 41.6 | 47.3
COc1cc(C(=O)NS(=O)(=O)c2ccccc2C)ccc1Cc1cn(C)c2ccc(NC(=O)OC3CCCC3)cc12 [Zafirlukast (Accolate)] | 97.3% and 96.5% | 92.8 | 96 | 110 | 94.3 | 97 | 94.4 | 104
NC(=O)OCC(COC(N)=O)c1ccccc1 [Felbamate] | 93% and 95% | 94.4 | 81.9 | 100 | 93.4 | 89.4 | 96.5 | 113
Cn1c(=O)cc(N2CCC[C@@H](N)C2)n(Cc2ccccc2C#N)c1=O | 96.9% and 97.8% | 88.7 | 94 | 97.1 | 91.3 | 98.3 | 98 | 101
CC(=O)S[C@@H]1CC2=CC(=O)CC[C@]2(C)[C@H]2CC[C@@]3(C)[C@@H](CC[C@@]34CCC(=O)O4)[C@H]12 [spironolactone] | 87.8% and 90.2% | 89.7 | 78.3 | 84.5 | 90.1 | 91.5 | 90.6 | 97.9
CN(CCO)CC(O)Cn1cnc2c1c(=O)n(C)c(=O)n2C (stereo unspecified) [Xanthinol Nicotinate] | 99.3% and 90.3% | 97.9 | 98.2 | 105 | 95.4 | 97.7 | 73.7 | 90.5
Cc1ccccc1CN1C(=O)C2=C(CCN(Cc3ccccc3)C2)N2CCN=C12 | 48.2% and 48% | 44.5 | 46.4 | 43.9 | 36.8 | 44.5 | 29.3 | 32
O=c1ccn(C2OC(CO)C(O)C2O)c(=O)[nH]1 (stereo unspecified) | 90.3% and 93.8% | 99.6 | 99.2 | 97.5 | 100 | 100 | 100 | 95.4
CC1CCC2(C(=O)O)CCC3(C)C(=CCC4C5(C)CCC(OC6OCC(O)C(O)C6O)C(C)(C)C5CCC43C)C2C1(C)O (stereo unspecified) [Ziyuglycoside II] | 100% and 99.1% | 101 | 97.4 | 99 | 103 | 99 | 99.6 | 95.6
